USP10 block – inhibitors of human USP10 deubiquitinase. Q14694. purified USP10, Ub-rhodamine fluorescence, 60 min. inhibition, % at 20 µM. hit rate 1.1% among 47,000
UCHL1 block – human UCHL1 deubiquitinase inhibition; P09936; purified UCHL1, Ub-rhodamine cleavage fluorescence; inhibition, % at 20 µM; hit rate 0.2% among 47,000; AID 1645859
Target sequence (P09936 whole entry, looked up): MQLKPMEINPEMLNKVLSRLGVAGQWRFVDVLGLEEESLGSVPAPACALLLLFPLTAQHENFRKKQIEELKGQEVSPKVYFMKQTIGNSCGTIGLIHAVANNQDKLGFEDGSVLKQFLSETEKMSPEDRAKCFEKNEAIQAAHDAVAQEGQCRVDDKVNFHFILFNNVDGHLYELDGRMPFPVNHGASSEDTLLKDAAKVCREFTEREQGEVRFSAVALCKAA
USP7 inh – human USP7 deubiquitinase inhibition; Q93009; AID 1645854; hit rate 0.3% among 47,000; purified USP7, Ub-rhodamine cleavage fluorescence; inhibition, % at 20 µM
USP8 inh – blocks human USP8 ubiquitin-rhodamine cleavage. P40818. purified USP8, Ub-rhodamine cleavage fluorescence, 30 min. inhibition, % at 20 µM. hit rate 4.2% among 47,000
The depositor's hits bear a star. A selection: hits, their analogues and other compounds. The true share with any hit is near 4.6%. Rule as the data show it: active = inhibition above about 30%; inactive = the rest.

SMILES | USP10 block | UCHL1 block | USP7 inh | USP8 inh
CC(C)CCn1c(CCCC(=O)N2CCCC2)nc2cccnc21 | -7.2 | -58.9 | -57.9 | -13.7
O=C(c1ccco1)N1CCc2ncnc(-c3cccc(F)c3)c2CC1 | -2.1 | -2.6 | 0.6 | -29.2
Cc1ccc(NC(=O)C2C3C=CC4(O3)C2C(=O)N(CCc2ccccc2)C4C(=O)NC2CCCCC2)cc1Cl (configuration not stated) | 25.3 | 0.3 | -3.4 | 33.9*
O=C(Cn1cc(S(=O)(=O)Cc2ccc(F)cc2)c2ccccc21)N1CCCCC1 | -0.9 | 1.5 | -44.4 | 0.8
N=C1C(c2nc3ccccc3s2)=C(O)CN1Cc1cccc(F)c1 | -6.5 | -5.6 | 0.2 | 0.3
CCCc1ccc(C(=O)[C@@H]2[C@@H](C(=O)c3cccs3)N3c4ccc(C)cc4C(C)=C[C@@H]3[C@@]23C(=O)Nc2ccccc23)cc1 | 37.5* | 1.2 | 32.9* | 66.7*
O=C(COC(=O)c1cc2ccccc2oc1=O)Nc1cc(F)ccc1F | 7.0 | -1.2 | -0.7 | 21.7
COc1ccc(CCNC(=O)[C@@H]2Cc3c([nH]c4ccccc34)C3c4ccccc4C(=O)N32)cc1OC (some centres not stated) | 0.0 | -2.7 | -4.3 | 3.1
Cc1ccc(S(=O)(=O)Nc2ccccc2C(=O)Nc2nc3ccc(Br)cc3s2)cc1 | 92.7* | 53.2* | 88.8* | 95.5*
O=C(O)c1ccccc1C(=O)Nc1ccc(SC(C(=O)Nc2cccc(Cl)c2Cl)c2ccccc2)cc1 (configuration not stated) | 5.0 | -1.2 | -1.7 | -32.6
Cc1cccc(NC(=O)Nc2nnc(CC(=O)NCc3ccccc3)s2)c1 | 20.9 | -3.9 | 11.0 | -1.4
CC1(C)CC(=O)c2c(C#N)sc(C#N)c2C1 | -5.6 | -15.3 | -45.6 | 60.4*
Cc1cc(NC(=O)CN2C(=O)C(=O)c3ccccc32)ccc1-n1ncnn1 | 1.3 | -2.1 | -8.4 | 31.5*
CC(=O)c1cnc(-c2ccccn2)s1 | -4.0 | 0.2 | -3.9 | 43.5*
C[C@H]1C(=O)N(C)[C@@H]2CCN(C(=O)Nc3ccc4ccccc4c3)[C@@H]2C(=O)N1C | 0.0 | -0.1 | 2.9 | 5.4
c1ccc(Cc2cc(-c3ccccc3)no2)cc1 | 2.3 | 4.7 | 3.6 | 6.9
COc1ccc2cc(C(C)C(=O)NCc3cccc(NS(N)(=O)=O)c3)ccc2c1 (configuration not stated) | 12.2 | 8.1 | 9.1 | 45.5*
O=C(Nc1noc2ccccc12)c1ccco1 | 0.4 | 1.0 | -0.5 | 46.6*
CCOc1ccc2c(c1)c(=O)c(C(=O)c1ccc(F)cc1)cn2CC(=O)Nc1ccc(F)cc1 | 20.3 | 30.2* | 46.6* | 72.1*
COc1ccc(Cl)cc1Nc1nc(CN2CCOCC2)nc2sc3c(c12)CCC3 | -1.9 | -0.8 | -1.7 | -6.5
O=C(CC1C(=O)Nc2nc3ccccc3n21)Nc1cccc2ccccc12 (configuration not stated) | 53.8* | 2.6 | 13.5 | 55.2*
Cc1cccc(-c2nc(C(N)=O)c3[nH]c(=O)n(-c4ccccc4)c3n2)c1 | -3.4 | -6.6 | 0.0 | 74.8*
Cc1nn(-c2ccc(C(=O)/C=C3\NCCc4cc5c(cc43)OCO5)cc2)c(C)c1Cl | -5.9 | -7.8 | -6.7 | -31.2
COc1cc2c(cc1OC)CC(=O)N(Cc1c(F)cccc1Cl)C=C2 | 0.5 | 3.2 | 0.3 | 36.6*
COc1cc2c(cc1OC)[C@H](C)N(CC1C(=O)O[C@@]34[C@H]1CC[C@@H](C)[C@@H]3CC[C@@]1(C)O[C@@H]41)CC2 (some centres not stated) | -8.1 | -4.3 | -4.9 | 50.3*
SMILES | USP10 block | UCHL1 block | USP7 inh | USP8 inh
Cc1cccc(-n2nnc3c(=O)n(Cc4ccc([N+](=O)[O-])cc4)cnc32)c1 | 6.0 | -3.5 | 0.2 | -7.9
COc1ccc(C(C)C)cc1S(=O)(=O)Nc1cccc(C)n1 | 0.0 | 5.7 | 6.3 | 13.8
Cc1ccc2c(c1)N(C(=O)Cn1c(C)nc3c(c1=O)CCN(Cc1ccccc1)C3)CCO2 | -3.2 | 3.2 | 0.4 | -3.9
COc1ccccc1OCC(=O)NCc1cc(-c2ccc(F)cc2F)on1 | 0.0 | 1.2 | 0.5 | -2.8
Nc1ncccc1C(=O)N1CC[C@@H]2[C@H]1CCCC(=O)N2Cc1ccc(F)cc1 | -4.1 | -1.3 | -0.9 | -2.4
Cc1ccc(Cn2nnc3c(=O)[nH]c(C4CCN(S(=O)(=O)c5ccc(S(=O)(=O)NC6CCCC6)cc5)CC4)nc32)cc1 | 33.7* | 4.7 | 10.0 | -227.9
COc1ccc(Nc2cc(-c3cccc(C(F)(F)F)c3)nc(-c3ccncc3)n2)cc1 | -3.4 | -0.9 | 2.9 | 37.8*
CC(C)CC1Nc2ccc(C(=O)N3CCN(c4ccccn4)CC3)cc2NC1=O (configuration not stated) | 4.4 | 4.6 | 7.7 | 53.3*
Cc1ccc(-n2cc(C(=O)NCCCc3ccccc3)nn2)cc1 | 23.8 | 7.2 | 24.8 | 78.4*
CC(C)c1ccc(/C=C/C(=O)N2CCc3ccccc3C2)cc1 | 10.7 | 4.4 | 5.4 | 69.2*
O=C(Nc1nc2ccccc2s1)c1cc(-n2cnnn2)ccc1Cl | 4.0 | 1.6 | 0.3 | 18.1
Oc1cc(OCc2cccc(C(F)(F)F)c2)ccc1-c1ccn[nH]1 | 22.4 | 10.4 | -28.6 | 75.2*
COc1ccc(NC(=O)N2CCC3(CC2)Nc2ccccc2-n2cccc23)c(OC)c1 | -4.2 | 1.6 | -2.1 | 15.0
